USP17 inh – human USP17-like deubiquitinase inhibition. purified USP17, Ub-rhodamine cleavage fluorescence, 3 h. inhibition, % at 50 µM. actives 6.5% (n = 47,000). AID 1645855
USP28 inh – blocks human USP28 ubiquitin-rhodamine cleavage; Q96RU2; purified USP28, Ub-rhodamine cleavage fluorescence, 30 min; inhibition, % at 25 µM; actives 3% (n = 47,000); AID 1645857
OTUD3 inh – blocks human OTUD3 ubiquitin-rhodamine cleavage; inhibition, % at 25 µM; purified OTUD3, Ub-rhodamine fluorescence, 2 h; actives 0.7% (n = 47,000)
USP30 block – inhibitors of human USP30 deubiquitinase. Q70CQ3. purified USP30, Ub-rhodamine cleavage fluorescence. inhibition, % at 25 µM. actives 5.3% (n = 47,000)
Target sequence (Q70CQ3 whole entry, looked up): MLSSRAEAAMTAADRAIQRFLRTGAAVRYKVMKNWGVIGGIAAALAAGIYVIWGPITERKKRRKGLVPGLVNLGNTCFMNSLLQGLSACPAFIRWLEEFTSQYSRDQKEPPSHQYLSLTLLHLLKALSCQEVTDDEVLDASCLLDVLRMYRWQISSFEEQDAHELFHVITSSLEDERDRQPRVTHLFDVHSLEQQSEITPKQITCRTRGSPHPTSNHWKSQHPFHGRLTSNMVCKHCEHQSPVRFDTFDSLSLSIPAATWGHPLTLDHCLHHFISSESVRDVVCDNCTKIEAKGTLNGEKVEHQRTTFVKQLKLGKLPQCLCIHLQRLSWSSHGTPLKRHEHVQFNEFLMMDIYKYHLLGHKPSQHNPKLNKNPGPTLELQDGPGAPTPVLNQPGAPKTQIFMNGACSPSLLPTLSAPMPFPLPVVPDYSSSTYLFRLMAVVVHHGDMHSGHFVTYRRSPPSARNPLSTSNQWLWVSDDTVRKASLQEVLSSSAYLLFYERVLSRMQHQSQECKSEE
USP8 block – blocks human USP8 ubiquitin-rhodamine cleavage; actives 4.2% (n = 47,000); P40818; inhibition, % at 20 µM; purified USP8, Ub-rhodamine cleavage fluorescence, 30 min
* marks the source's active call; other numbers are inactive results; x = no result shown. The list is not random: actives were taken first. Their share in the collection is about 13%. Cut-off read from the data, not from the text of the source: active = inhibition above about 30%; inactive = the rest.

SMILES	USP17 inh	USP28 inh	OTUD3 inh	USP30 block	USP8 block
COc1cccc(NC(=O)Nc2ccc(NC(C)=O)cc2)c1	22.0	50.8*	-6.6	-3.2	1.5
CC(=O)NC[C@H]1C[C@]2(C)[C@@H](CCCC[C@]2(C)O)N1C(=O)c1ccnn1C(C)C	6.9	6.9	7.7	8.7	11.4
COc1ccc(C2=C(NCCc3ccc(S(N)(=O)=O)cc3)c3ccccc3C2=O)cc1	12.1	30.6*	0.3	49.4*	11.0
Cc1ccccc1NC(=O)CCN1C(=O)c2cccnc2Sc2ccccc21	11.7	9.2	15.7	37.6*	1.0
O=C(Cc1ccccc1)c1ccc(Br)s1	25.0	34.5*	14.9	8.7	16.7
CCc1ccc(NC(=O)C2Nc3ccccc3S(=O)(=O)N2)cc1 (configuration not stated)	41.1*	22.4	12.0	45.7*	1.7
CCOc1ccc(CNC(=O)C2CCCN(C(=O)c3[nH]c(C)cc3C)C2)cc1 (configuration not stated)	-2.4	-4.1	-2.2	-6.1	0.1
COc1cccc(NC(=O)N2CCC3(C2)C(=O)Nc2ccccc23)c1 (configuration not stated)	-3.1	-4.7	-1.0	-12.7	-1.0
COCCCn1c(-c2ccc([N+](=O)[O-])cc2)nc2c(c(=O)c3ccccc3n2C)c1=O	9.5	0.9	-2.8	-10.2	-55.2
O=C(Cc1cc(-c2ccc(Cl)cc2)on1)NCCc1ccccc1	-5.5	-13.4	-1.0	-45.8	53.1*
CCCCC/C=C/C/C=C/CCCCCCCC(=O)N[C@@H]1C[C@@H](O)[C@@H](O)NC(=O)[C@@H]2[C@H](O)[C@@H](C)CN2C(=O)[C@@H]([C@@H](C)O)NC(=O)[C@H]([C@H](O)[C@@H](O)c2ccc(O)cc2)NC(=O)[C@@H]2C[C@@H](O)CN2C(=O)[C@H]([C@@H](C)O)NC1=O	-8.6	-8.4	-14.7	-21.5	-4.5
COc1ccc(C(=O)COC(=O)C(NC(=O)c2ccc(C(C)(C)C)cc2)C(C)C)cc1 (configuration not stated)	0.6	-5.2	-3.3	-14.9	0.7
O=C(NCc1noc(-c2ccccc2)n1)c1ccc(F)cc1	x	-1.3	-1.1	24.9	12.1
NC(=O)C1CCN(C(=O)CN(Cc2ccc(F)cc2)S(=O)(=O)c2ccccc2)CC1	-4.8	2.9	4.9	5.9	-9.2
Cc1ccc(CNC(=O)c2cc3occc3c(Nc3ccccc3)n2)cc1	49.4*	-16.7	-16.4	-185.6	57.3*
O=C(CSc1n[nH]c(-c2ccc(F)cc2)n1)Nc1ccc(F)cc1	-6.5	-3.0	-4.7	-0.7	0.7
O=C(CSc1ncnc2c1oc1ccccc12)Nc1ccc2c(c1)OCCO2	65.0*	-1.3	1.1	-15.7	1.0
CN(C)C(CNS(=O)(=O)c1ccc([N+](=O)[O-])cc1)c1cccnc1 (configuration not stated)	-28.8	-14.4	-1.7	-11.1	-126.8
COC(=O)c1cc2sccc2n1CC(=O)N(C)c1ccc(F)cc1	10.5	3.0	10.6	19.1	-10.1
Cc1cc(-c2ccc(S(=O)(=O)NCc3ccccc3C)s2)on1	35.4*	18.9	16.4	37.0*	18.3
Cc1cccc(-n2ccnc(SCC(=O)Nc3ccc(Cl)cc3F)c2=O)c1	76.0*	37.9*	11.4	49.1*	48.8*
CC(=O)Nc1ccc(OCC(O)CN2CCC(Cc3ccccc3)CC2)cc1 (configuration not stated)	-10.9	-10.4	-7.4	-9.7	-12.3
COc1cn(-c2ccc(F)cc2)nc1C(=O)Nc1ccc(Cl)cc1Cl	12.6	12.4	16.0	29.7	48.8*
COc1ccc(C(=O)Nc2ccc3c(c2)Sc2ncccc2C(=O)N3C)cn1	7.1	65.2*	-3.1	-34.6	-11.4
NCCn1nc(C2CCN(C(=O)Cc3cccc(F)c3)C2)c2cccnc21 (configuration not stated)	36.6*	9.2	1.5	26.2	-4.6
SMILES	USP17 inh	USP28 inh	OTUD3 inh	USP30 block	USP8 block
O=C(Cn1cnc2cc3c(cc21)OCCCO3)N1CCCc2ccccc21	-8.5	-8.9	-14.8	-79.3	36.9*
Cc1nnc(-c2nnc(NCc3ccco3)c3ccccc23)o1	-0.8	7.9	6.3	-20.5	20.5
CCNC(=O)N1CCC(=O)N(C)c2ccccc2C(OC)C1 (configuration not stated)	4.6	2.7	3.9	7.1	5.9
Oc1cccc2c(-c3ccc(O)c4c(O)cccc34)ccc(O)c12	98.1*	92.4*	76.4*	93.8*	97.6*
O=C(CCCn1c(=O)c2ccccc2n(CC(=O)c2ccc(F)cc2)c1=O)NC1CCN(Cc2ccccc2)CC1	27.0	-15.8	6.9	12.4	-6.0
Cc1ccc(NC(=O)N2CCC3(CC2)Nc2ccccc2-n2cccc23)cc1	-8.2	6.6	-2.3	-5.3	-202.1
CC(C)CC(NC(=O)c1ccccn1)c1nc2ccccc2[nH]1 (configuration not stated)	-25.8	-25.7	-19.8	-66.0	-13.3
CC1(C)C=Cc2cc(O)ccc2O1	40.4*	-3.1	0.3	-7.8	6.2
CCCc1c(C(=O)O)c(O[C@H]2O[C@H](C)[C@@H](OC)[C@H](OC)[C@@H]2OC)cc2cc3c(c(O)c12)C(=O)c1c(O)cc(O[C@@H]2O[C@@H](C)[C@H](O[C@H]4O[C@H](C)[C@@H](OC)[C@H](OC)[C@@H]4O)[C@@H](OC)[C@H]2O)cc1C3=O	54.8*	-83.8	-31.2	-315.5	-28.8
COc1ccccc1Oc1nc(-c2ccccc2)cc(C)c1S(C)(=O)=O	28.2	37.0*	7.0	14.4	6.4
COC(=O)c1cccc2nc3c(C(C)O)cccc3nc12 (configuration not stated)	-67.7	-41.3	-2.9	-25.8	-19.5
Cn1ncc2c(Nc3ccc(Cl)cc3)nc(NCCc3ccccc3)nc21	36.5*	5.6	-6.6	41.5*	-0.7
CC1OC1C(=O)[C@]1(O)[C@H](C)[C@@H](O)[C@@]23O[C@@]2([C@H](O)c2c(O)cccc2C3=O)[C@H]1O (some centres not stated)	72.6*	7.6	9.3	-394.3	-6.8
COc1ccc2c(C)cc(SCC(=O)Nc3nsc(-c4ccc(C)cc4)n3)nc2c1	59.9*	54.9*	47.0*	82.2*	-2.2
CC(C)(CNc1nn2cnnc2c2ccccc12)N1CCOCC1	12.0	9.3	6.8	13.0	23.2
Cc1ccc(-n2c(=O)c3ccccc3n(Cc3c(F)cccc3Cl)c2=O)cc1	61.8*	5.6	3.3	-0.2	13.2
CC(=O)c1ccc(S(=O)(=O)N2CCC3(CC2)NC(=O)c2ccccc2N3)cc1	16.4	2.5	2.8	12.2	32.5*
O=C(Nc1nc2c(s1)CN(C(=O)/C=C/c1ccco1)CC2)C1CCCO1 (configuration not stated)	-17.8	-34.8	-40.2	-274.2	41.3*
COc1ccc(NC(=O)c2nnn(-c3ccccc3C)c2C)cc1OC	3.3	72.2*	-11.4	-16.2	-5.7
O=C(NCc1ccccc1Cl)C1CCN(c2ccc(-c3ccccc3)nn2)CC1	0.6	5.8	10.3	41.1*	46.6*
Cc1cccc(CNS(=O)(=O)c2ccc(-c3cc(C(F)(F)F)on3)s2)c1	43.2*	9.7	14.4	19.4	21.2
N#Cc1cccc(C(=O)N2CCc3nc4ccccc4n3CC2)c1	11.0	7.1	10.7	16.0	11.6
CNC(=O)c1c(Br)cnn1-c1ccc(C)cc1	38.7*	x	3.4	x	3.8
O=C(NCc1ccc(Cl)c(Cl)c1)c1cc(S(=O)(=O)N2CCC3(CC2)OCCO3)ccc1F	1.3	35.7*	5.9	21.7	8.2
O=C(O)[C@@H]1CCCN1c1nc(Cc2ccccc2)nc2sc3c(c12)CCCC3	2.6	-11.4	-15.8	-13.6	-5.0
